# The list is not random: actives were taken first. Their share in the collection is about 1.8%.
# NPR2 activator: human GC-B receptor activators, primary screen, HEK293 GC-B cells, cGMP TR-FRET, EC30 CNP; activation, % at 10 µM; Atrial natriuretic peptide receptor 2 (Homo sapiens), P20594; 0% at EC30 CNP, 100% saturating CNP; 0.11% of 370,000 active;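 active = activation at 10 µM reaching about 35% in either raw or pattern-adjusted values, limit read from the data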
# Myeloid diff MLP: induction of myeloid progenitor differentiation, primary screen, cell-based, flow cytometry, MLPCN library; 1% of 360,000 active; ER-HoxA9 myeloid progenitors, lysozyme-GFP differentiation; calls only at 10 µM;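 active = normalized GFP-positive differentiation at or above the plate's own cutoff, the solvent-only control mean plus 3 SD; inconclusive = no clear call, values can overlap the other calls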;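 also: cells exposed to compound for four days before flow analysis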
# Exocytosis inh: LAMP-1 surface exposure blockers, TALL-104 cells – cell-based, flow cytometry, MLPCN library, primary screen | inhibition, % at 10 µM | TALL-104 LAMP-1 surface exposure; cells stimulated with thapsigargin and PMA | AID 651702, 2012 | 0.66% of 360,000 active;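 active = inhibition above about 55%, limit read from the data; inconclusive = no clear call, values can overlap the other calls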
# GC-A act: GC-A stimulated cGMP production enhancers – HEK293 GC-A cells, cGMP TR-FRET, EC30 ANP, primary screen; activation, % at 10 µM; 0.14% of 370,000 active; 0% at EC30 ANP, 100% saturating ANP; AID 1671463, 2021; in the data active = activation above about 40%
# Myeloid diff CP1: inducers of myeloid progenitor differentiation, confirmation, cell-based, GFP/Mac1 flow cytometry, cherry pick 01; ER-HoxA9 myeloid progenitors, GFP/Mac1 double-positive flow; calls only; shares compounds with Myeloid diff MLP; 2% of 2,300 active; AID 651706, 2012;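 active = share of green or green-and-red cells above 9 and 9% in run 1 or 4 and 3% in run 2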
# GFP autofluor: counter-screen for myeloid differentiation promoters: compound fluorescence. shares compounds with Myeloid diff MLP. ER-HoxA9 myeloid progenitors, no estrogen, GFP autofluorescence flow cytometry; vehicle wells 0%, positive control 100%. fluorescence response, % (no concentration beside the values). 7.4% of 2,300 active. AID 651707;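 active = over 5% cells positive for green fluorescent reporter, or over 2% positive for both it and APC stain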;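 also: range taken on the double positive population between DMSO and positive control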
# Numbers without * were called inactive; i = inactive; u = inconclusive; x = no result shown; + = active, no number.
SMILES,NPR2 activator,Myeloid diff MLP,Exocytosis inh,GC-A act,Myeloid diff CP1,GFP autofluor
O=C(Nc1ccncc1)c1ccc(Cl)c(S(=O)(=O)N2CCc3ccccc32)c1,-5,i,11,-11,i,1
O=C1CCC[C@H]2Cc3nc4cc5c(cc4cc3C[C@]23CCCN13)OCO5,-8,x,x,-3,x,x
Cc1c(NS(=O)(=O)c2cc3c(cc2Br)CCN3C(=O)C2CC2)c(=O)n(-c2ccccc2)n1C,-5,x,x,3,x,x
CCN(CC)S(=O)(=O)c1cc(NC(=O)C2CCN(c3ncnc4sc(C)c(C)c34)CC2)ccc1Cl,-2,+,-4,0,i,0
COC(=O)C[C@@H]1C=C[C@@H](NC(=O)c2ccccc2F)[C@@H](CO)O1,1,i,-6,3,i,0
O=C1OC(Nc2ccc(F)c([N+](=O)[O-])c2)c2ccccc21 (stereo not given),2,i,-2,-4,x,x
CC(C)CC(=O)NC(NC(=S)Nc1ccccc1)C(Cl)(Cl)Cl (stereo not given),8,i,1,0,i,0
O=C(O)CN1C(=O)/C(=C/c2ccc(SCc3ccccc3)o2)SC1=S,-5,i,1,-5,i,0
OC(CNc1ccccc1)COc1ccc(OCC(O)CNc2ccccc2)cc1 (stereo not given),-2,+,5,-3,i,1
c1ccc(CNc2ncnc3scc(-c4cccs4)c23)nc1,-2,i,48,-2,i,1
Fc1ccc(C2Nc3cccc4cccc(c34)N2)cc1,-6,i,10,-3,x,x
O=[N+]([O-])c1ccc(/C=N/Nc2ncccc2[N+](=O)[O-])s1,-7,i,3,0,i,0
COc1ccc(CN(C(=O)c2ccco2)c2ccc(C)c(C)c2)cc1,0,+,0,0,i,0
Cc1cc(C)c2cc3c(N)c(C(=O)Nc4c(C)[nH]c(=O)[nH]c4=O)sc3nc2c1,2,+,-3,3,i,4
COc1cccc(NC(=O)C2CC(=O)N(C)C(=Nc3cccc(F)c3)S2)c1 (stereo not given),-3,i,16,-4,i,0
N#Cc1c2nc3ccccc3nc2n2cc(NC(=O)c3ccc(F)cc3)ccc12,-7,i,2,0,i,3
Cc1ccc(C(=O)C(C)[n+]2cccc(C(N)=O)c2)cc1 (stereo not given),-2,i,-1,1,x,x
CCCCCN1CCCCC(NC(=O)C(C)(C)C)C1=O (stereo not given),-2,x,x,3,x,x
O=C(Nc1ccccc1)c1cc(C2CCCCN2C(=O)c2ccccc2)on1 (stereo not given),1,i,1,-1,x,x
Cc1ccc(/C=C/c2nnc(-c3cccs3)o2)cc1,-5,i,4,-12,i,0
COc1cc(NCC(=O)Nc2cccc(S(=O)(=O)N3CCCCC3)c2)cc(OC)c1OC,0,+,-6,-1,i,1
COc1cc2c(cc1OC)C(c1ccc(-c3ccc(Cl)cc3Cl)o1)=NCC2,5,i,35,-1,x,x
CCCCNC(=O)c1nc(C2CCN(S(=O)(=O)c3c(F)cccc3F)CC2)oc1-c1ccccc1,6,i,4,-5,x,x
C/C(Cl)=C\Cn1c(N2CCCC2)nc2c1c(=O)[nH]c(=O)n2C,-2,i,-3,5,x,x
Clc1cccc(CNc2nc(-c3cccnc3)nc3ccccc23)c1,12,i,99*,20,x,x
SMILES,NPR2 activator,Myeloid diff MLP,Exocytosis inh,GC-A act,Myeloid diff CP1,GFP autofluor
Cn1c(=O)c2c(nc(NCc3ccco3)n2C/C=C/c2ccccc2)n(C)c1=O,21,i,29,18,i,0
CC(=O)c1c(N2CCOCC2)nc(=S)n(-c2ccccc2)c1C,2,i,-2,0,x,x
O=C1/C(=C\c2ccc([N+](=O)[O-])cc2)CCc2ccccc21,-6,i,-2,2,x,x
Cc1ccc(NC(=O)C2CCN(c3ncnc4sc(C)c(C)c34)CC2)cc1S(=O)(=O)N(C)C,-2,i,1,-8,x,x
CCOC(=O)[C@]12CCCCC/C=C\1N(Cc1ccc(OC)cc1)C(=O)[C@H]2CC(=O)NCCC(C)C,-6,x,x,-5,x,x
O=C(Cc1ccccc1)NN=Cc1ccccc1,1,i,-4,0,x,x
COC(=O)c1cccc(S(=O)(=O)N2CCN(c3nc4ccccc4s3)CC2)c1,-5,i,2,-8,x,x
COc1ccc(-c2ccc3oc(-c4ccc(OC)cc4)c(C#CCO)c3c2)cc1,-2,+,-4,-3,i,0
Cc1ccc2c(c1)-c1c(cnn1CC(=O)NCCc1ccc(O)cc1)CO2,2,x,x,1,x,x
CC(C)=C1SC(N2CCCCC2)=NC1=O,-4,i,2,1,x,x
Cc1cc(C)c(S(=O)(=O)Nc2nnc(C)s2)c(C)c1,0,i,1,-2,i,0
COC(=O)c1ccc(Cn2ccc3ccc(-c4ccc5ccn(Cc6ccc(OC)cc6)c5c4)cc32)cc1,-3,x,x,-3,x,x
Oc1ccc2ccccc2c1C=Nc1ccccc1Br,4,i,19,2,i,0
CCOc1ccc(-n2c(SCc3nc4ccccc4[nH]3)nnc2-c2cccc(Cl)c2)cc1,-20,x,x,-18,x,x
COc1ccc(NC(=O)C2(C)CCN2C(=O)Cc2ccc(Cl)cc2Cl)cc1OC (stereo not given),-2,i,-3,11,x,x
COc1ccccc1C1N(c2ccc(Cl)cc2)C(=O)C2CCCN21 (stereo not given),-6,+,0,-10,+,0
CC(=O)O[C@]1(C(C)=O)CC[C@H]2[C@@H]3C=C(Cl)C4=CC(=O)CC[C@]4(C)[C@H]3CC[C@@]21C,-18,i,-1,-7,i,0
COc1cc2c(cc1OC)CN(Cc1ccccc1)CC2,3,i,-2,0,x,x
COc1ccc(CN2C(=O)CN(S(C)(=O)=O)CC2(C)C(=O)Nc2c(C)cccc2C)cc1 (stereo not given),8,i,-5,1,x,x
CCCCn1c(N)c(N(CC(C)C)C(=O)c2cc(-c3ccncc3)nc3ccccc23)c(=O)[nH]c1=O,-3,+,-6,-2,i,3
Cc1sc2ncn(CC(=O)NCc3ccccn3)c(=O)c2c1S(=O)(=O)N1CCOCC1,0,i,2,6,i,0
Cc1ccc(-n2c(SCC(=O)Nc3ccccc3-c3ccccc3)nnc2-c2ccccn2)cc1,-9,x,x,-6,x,x

# Assay outcomes from PubChem BioAssay.
